Screens deposited in PubChem by National Center for Advancing Translational Sciences (NCATS).
DT40 TDP1 no CPT: qHTS for Inhibitors of human tyrosyl-DNA phosphodiesterase 1 (TDP1): qHTS in cells in absence of CPT; DT40 Tdp1-/- hTDP1 cells, no CPT, ATP luminescence, 48 h; Potency, µM (titrated, usually from 46.2 µM), usual class: inhibitors; actives 15% (n = 420,000); further: nearly all actives have a fitted effect of over 55% in size
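DT40 Tdp1-/-;hTDP1 cells, no CPT (DMSO vehicle only), 400 cells/well; compounds pin-transferred; ≥48 hr, 37 °C; CellTiter-Glo 30 min RT dark, luminescence read.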
TDP1 cell CPT: qHTS for Inhibitors of human tyrosyl-DNA phosphodiesterase 1 (TDP1): qHTS in cells in presence of CPT | actives 12% (n = 420,000) | Potency, µM (titrated, usually from 46.2 µM), usual class: inhibitors | AID 686979, 2013 | chicken DT40 Tdp1-/-;hTDP1 cells + 20 nM CPT, ATP luminescence, 48 h; further: nearly all actives have a fitted effect of over 55% in size
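Cell growth measured by CellTiter-Glo luminescence after a minimum 48 h, 37 C compound exposure with 20 nM CPT in Tdp1-knockout DT40 cells stably expressing hTDP1, seeded 400/well; qHTS titration format.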
TDP1 inh: qHTS Assay for Inhibitors of Tyrosyl-DNA Phosphodiesterase (TDP1). Tyrosyl-DNA phosphodiesterase 1 (Homo sapiens), Q9NUW8. recombinant TDP1, AlphaScreen DNA substrate cleavage. Potency, µM (top dose mostly 130 µM), hits mostly inhibitors. actives 0.28% (n = 350,000); further: nearly all actives have a fitted effect of over 40% in size
Target sequence (Q9NUW8 whole entry, looked up): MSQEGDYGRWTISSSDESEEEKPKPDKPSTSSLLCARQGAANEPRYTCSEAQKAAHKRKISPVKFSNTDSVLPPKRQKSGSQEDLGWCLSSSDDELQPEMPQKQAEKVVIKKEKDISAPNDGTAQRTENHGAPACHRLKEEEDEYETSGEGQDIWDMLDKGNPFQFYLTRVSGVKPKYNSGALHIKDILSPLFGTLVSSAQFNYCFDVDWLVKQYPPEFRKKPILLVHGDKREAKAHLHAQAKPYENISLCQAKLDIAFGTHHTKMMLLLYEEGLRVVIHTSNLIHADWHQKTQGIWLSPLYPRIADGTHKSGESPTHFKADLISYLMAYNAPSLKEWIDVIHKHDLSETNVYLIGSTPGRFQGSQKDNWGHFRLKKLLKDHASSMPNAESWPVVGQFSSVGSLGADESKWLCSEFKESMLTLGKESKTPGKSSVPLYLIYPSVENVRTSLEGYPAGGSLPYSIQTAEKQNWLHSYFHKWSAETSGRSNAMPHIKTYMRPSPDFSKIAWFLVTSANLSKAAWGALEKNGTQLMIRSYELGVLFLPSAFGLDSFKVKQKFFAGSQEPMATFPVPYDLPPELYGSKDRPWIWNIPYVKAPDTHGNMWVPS
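Here, a 5' biotin and 3' phosphotyrosine-FITC DNA oligonucleotide reports Tdp1 activity: intact substrate bridges AlphaScreen beads, while cleavage leaves a 3' phosphate and drops signal. All incubations at room temperature.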
IL1B secr inh: qHTS for Inhibitors of Inflammasome Signaling: IL-1-beta AlphaLISA Primary Screen; activity change, % at 57.5 µM; actives 4.7% (n = 360,000); THP-1 LPS/ATP IL-1B secretion, AlphaLISA, 16 h; hits give low values; in the data active means activity change below about -50%; inconclusive means mostly about -30% to -49%
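THP-1 cells pretreated 1 hr with compounds (up to 57.5 uM final), then stimulated with LPS (250 ng/mL final) plus ATP (1.25 mM final); secreted IL-1B measured by AlphaLISA after 16 hr, decreased signal indicating inhibition.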
TGFb SMAD3 inh: qHTS for Inhibitors of TGF-b; actives 1.2% (n = 410,000); HepG2 CAGA-GFP TGF-b/SMAD3 reporter, GFP fluorescence, 18 h; TGF-beta stimulated, 500 pg/mL final; Potency, µM (top dose mostly 46.1 µM), usual class: inhibitors; further: nearly all actives have a fitted effect of over 65% in size
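HEPG2 CAGA-GFP reporter cells (1000/well, DMEM with 1% FBS) received compounds, then recombinant TGF-beta at 500 pg/mL final for 18 hours at 37 degrees C. Per-cell GFP summed per well was normalised to unstimulated and stimulated DMSO controls before curve fitting.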
HepG2 tox: qHTS for Inhibitors of TGF-b: Cytotox Counterscreen; HepG2 CAGA-GFP viability, ATP luminescence, 18 h; Potency, µM (titrated, usually from 46.1 µM), hits mostly cytotoxic; AID 588856, 2011; actives 0.76% (n = 410,000)
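HepG2 CAGA-GFP cells (1000/well, DMEM with 1% FBS) received compound, then TGF-beta at 500 pg/mL final, and were incubated 18 hours at 37 degrees C. Viability was read by CellTiter-Glo luminescence. Media-only wells were set as complete cell-killing and DMSO as no toxicity.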
A number is an active result; - = inactive; ? = inconclusive; . = no result shown. A selection: hits, their analogues and other compounds. The true share with any hit is near 18%. Unless noted, the call rests on the fitted dose curve; in most records, active means well fitted curve in the direction sought with a large enough effect; inconclusive means small, poorly fitted or top-dose-only effect, or another doubt; inactive means no such curve, though single readings can be large; an effect the other way counts as inactive or inconclusive.

SMILES	DT40 TDP1 no CPT	TDP1 cell CPT	TDP1 inh	IL1B secr inh	TGFb SMAD3 inh	HepG2 tox
CCC(CC)C(C(=O)NCc1ccccc1)N1CCN(c2cccc(C)c2C)CC1 (stereo unspecified)	5.8µM	6.51µM	.	-	.	.
COc1cc(OCC(=O)NC(C)C)cc2c1C(=O)O[C@@H](C)CCCC(=O)CCCCC2	21µM	?	.	-	-	-
Cn1nnnc1SCCCNCc1cccc(OCc2ccccc2Cl)c1	16µM	18µM	-	.	10µM	-
Cc1cc(=O)[nH]c(N/N=C/c2c(C)nn(-c3ccccc3)c2Cl)n1	23µM	23µM	-	-	-	-
S=C(Nc1cc(Cl)cc(Cl)c1)NC1CCN(Cc2ccccc2)CC1	6.5µM	8.2µM	-	-66	?	16µM
COCCCNC(=O)c1cc2c(-c3ccc(Cl)cc3)nn(C)c2s1	?	?	-	-	-	-
CCc1ccc(NC(=O)c2cc(S(=O)(=O)N3CCCC3)ccc2F)cc1	12µM	15µM	-	-	-	-
CCN(CC)c1cc(C)c2cc(NC(=O)c3ccc(F)cc3Cl)ccc2n1	?	?	-	.	-	-
COc1ccccc1C(=O)N1CCN(c2cccc(Cl)c2)CC1	1.64µM	1.84µM	-	-	?	-
Cc1ccc(C(NC(=O)N2CCOCC2)C(Cl)(Cl)Cl)cc1F (stereo unspecified)	-	?	-	-	-	-
CCC(C)[C@H](NC(=O)[C@H](Cc1ccccc1)n1c(=O)[nH]c2ccccc2c1=O)C(=O)NCC1CCC(C(=O)O)CC1 (stereo partly specified)	-	-	.	-	-	-
COC(=O)[C@]12CCCCC=C1N(Cc1ccco1)C(=O)[C@H](CC(=O)NCc1cccc3ccccc13)C2	?	?	.	-	.	.
O=C(NNC(=O)c1ccc2ccccc2c1O)NC1CCCCC1	-	-	-	-	-	-
Cc1ccc(-c2nc3cccnc3s2)cc1NC(=O)C(C)C	-	-	-	.	-	-
COc1ccc(NC(=O)c2sc3nc(N4CCOCC4)c4c(c3c2N)CCCC4)cc1	-	-	.	-	-	-
CC(NC(=O)Cc1ccccc1)C(=O)O (stereo unspecified)	-	-	-	-	-	-
CC(=O)C1(O)CCC2C3CC(C)C4=CC(=O)C=CC4(C)C3(F)C(O)CC21C (stereo unspecified)	-	?	.	-54	?	-
COc1ccc(CC(=O)Nc2cccc(-c3nnc(-c4ccc(C)cc4)o3)c2)cc1OC	5.17µM	6.51µM	-	-99.4	?	-
COc1ccc(C)cc1NC(=O)c1nnn(-c2c(C)cccc2C)c1C	16µM	?	-	.	-	-
CCOC(=O)N1CCN(S(=O)(=O)N2CCCC(C(=O)NCCc3ccc(C)cc3)C2)CC1 (stereo unspecified)	-	?	-	-	-	-
Cn1c(CNC(=O)c2ccco2)nnc1SCC(=O)Nc1ccc(Cl)cc1	-	-	-	-	-	-
CCO[C@H]1OC(C(=O)N2CCCCCCC2)=C[C@@H](c2csc3ccccc23)[C@@H]1CCCO	-	-	-	-	-	-
CCN1C(=O)/C(=C/c2cn(-c3ccccc3)nc2-c2cccnc2)SC1=S	-	-	.	-	-	-
CSc1ncc(Cl)c(C(=O)Nc2ccc(NC(C)=O)cc2)n1	-	-	-	-	-	-
COc1ccc2[nH]c3c(NCCN(C(C)C)C(C)C)ncnc3c2c1	18µM	16µM	-	-57	-	-
SMILES	DT40 TDP1 no CPT	TDP1 cell CPT	TDP1 inh	IL1B secr inh	TGFb SMAD3 inh	HepG2 tox
O=C(Nc1nc2c(s1)CCCC2)c1ccc(Br)o1	15µM	?	-	-	-	-
C/C(=N\NC(=O)C(=O)Nc1ccc(C)c(Cl)c1)c1ccncc1	2.3µM	1.6µM	.	-	-	-
COc1cc(Nc2nn(-c3ccc(OC(F)(F)F)cc3)nc2C(C)=O)cc(OC)c1	-	-	-	.	-	-
COc1ccc(C(=O)N2CCc3cc(OC)c(OC)cc3C2c2cccc([N+](=O)[O-])c2)cc1OC (stereo unspecified)	18.4µM	?	-	?	-	-
COc1ccccc1CNc1ncncc1-c1ccccc1C(F)(F)F	-	-	.	.	.	.
COc1ccccc1C(=O)Nc1nnc2n1CCS2	-	-	-	.	-	-
COc1cc2c(cc1OC)/C(=C/c1ccc(N(C)C)cc1)C=C2	?	?	.	.	-	-
COC(=O)N1C(=O)[C@@](c2ccccc2)(C2CCCC2)N1C(=O)OC	16µM	15µM	.	-106	?	-
Cc1ccc(/C=C/S(=O)(=O)Nc2ccc(C)cc2)cc1	-	-	-	-	-	-
O=C(CSc1n[nH]c(-c2ccccc2)n1)NC(=O)NCc1ccco1	?	-	-	-	-	-
Nc1c(C(=O)NCc2ccccc2)c2nc3ccccc3nc2n1CCCN1CCOCC1	-	?	-	-	?	18µM
COc1ccc(NC(=O)C2CCC(CNS(=O)(=O)c3cccc4nsnc34)CC2)cc1OC (stereo unspecified)	16µM	?	-	.	?	-
Cc1cc(C)cc(O)c1	.	.	-	.	.	.
CC(C)n1ncc2c(C(=O)Nc3ccccc3SCC(N)=O)cc(C3CC3)nc21	?	?	.	?	-	-
COc1ccc2c(CNCCc3cccs3)c(C(=O)O)n(Cc3ccccc3)c2c1	?	?	-	.	-	-
CCOC(=O)c1ccc(NC(=O)C(CC)Sc2nnc3c4ccccc4n(C)c3n2)cc1 (stereo unspecified)	18µM	16µM	-	.	-	-
CSc1nnc(-c2sc3cc(C(F)(F)F)cnc3c2-c2cccnc2)n1C	16.4µM	?	-	-	-	-
CCCC(=O)N1c2ccccc2C(=C2SC(C(=O)OC)=C(C(=O)OC)S2)C(=S)C1(C)C	25.9µM	14.6µM	-	-	-	-
CCOC(=O)N1CCN(C(=O)c2ccc(S(=O)(=O)Nc3ccccc3)cc2)CC1	?	12µM	-	-	?	-
O=C(CSc1ncnc2ccccc12)c1ccco1	21µM	?	-	-	?	-
N#Cc1cccc(NC(=O)N2CCCC3(CCN(C(=O)c4cc(C(F)(F)F)cc(C(F)(F)F)c4)CC3)C2)c1	?	-	.	.	.	.
